ChEMBL document CHEMBL1201862, “PubChem BioAssay data set” (2004)
The whole screen tested about 400,000 compounds, of which about 2,100 (0.53%) were called active. Inconclusive results (about 14%) are left out. The sample holds actives, similar compounds and a random draw of the others, so the mix is not that of the screen. How the calls were made is not given here.

Target: Ataxin-2 (Homo sapiens) (UniProt Q99700)
Assay: qHTS for Inhibitors of ATXN expression.
Type: functional

Sequence of Ataxin-2 (Homo sapiens) (Q99700 whole entry): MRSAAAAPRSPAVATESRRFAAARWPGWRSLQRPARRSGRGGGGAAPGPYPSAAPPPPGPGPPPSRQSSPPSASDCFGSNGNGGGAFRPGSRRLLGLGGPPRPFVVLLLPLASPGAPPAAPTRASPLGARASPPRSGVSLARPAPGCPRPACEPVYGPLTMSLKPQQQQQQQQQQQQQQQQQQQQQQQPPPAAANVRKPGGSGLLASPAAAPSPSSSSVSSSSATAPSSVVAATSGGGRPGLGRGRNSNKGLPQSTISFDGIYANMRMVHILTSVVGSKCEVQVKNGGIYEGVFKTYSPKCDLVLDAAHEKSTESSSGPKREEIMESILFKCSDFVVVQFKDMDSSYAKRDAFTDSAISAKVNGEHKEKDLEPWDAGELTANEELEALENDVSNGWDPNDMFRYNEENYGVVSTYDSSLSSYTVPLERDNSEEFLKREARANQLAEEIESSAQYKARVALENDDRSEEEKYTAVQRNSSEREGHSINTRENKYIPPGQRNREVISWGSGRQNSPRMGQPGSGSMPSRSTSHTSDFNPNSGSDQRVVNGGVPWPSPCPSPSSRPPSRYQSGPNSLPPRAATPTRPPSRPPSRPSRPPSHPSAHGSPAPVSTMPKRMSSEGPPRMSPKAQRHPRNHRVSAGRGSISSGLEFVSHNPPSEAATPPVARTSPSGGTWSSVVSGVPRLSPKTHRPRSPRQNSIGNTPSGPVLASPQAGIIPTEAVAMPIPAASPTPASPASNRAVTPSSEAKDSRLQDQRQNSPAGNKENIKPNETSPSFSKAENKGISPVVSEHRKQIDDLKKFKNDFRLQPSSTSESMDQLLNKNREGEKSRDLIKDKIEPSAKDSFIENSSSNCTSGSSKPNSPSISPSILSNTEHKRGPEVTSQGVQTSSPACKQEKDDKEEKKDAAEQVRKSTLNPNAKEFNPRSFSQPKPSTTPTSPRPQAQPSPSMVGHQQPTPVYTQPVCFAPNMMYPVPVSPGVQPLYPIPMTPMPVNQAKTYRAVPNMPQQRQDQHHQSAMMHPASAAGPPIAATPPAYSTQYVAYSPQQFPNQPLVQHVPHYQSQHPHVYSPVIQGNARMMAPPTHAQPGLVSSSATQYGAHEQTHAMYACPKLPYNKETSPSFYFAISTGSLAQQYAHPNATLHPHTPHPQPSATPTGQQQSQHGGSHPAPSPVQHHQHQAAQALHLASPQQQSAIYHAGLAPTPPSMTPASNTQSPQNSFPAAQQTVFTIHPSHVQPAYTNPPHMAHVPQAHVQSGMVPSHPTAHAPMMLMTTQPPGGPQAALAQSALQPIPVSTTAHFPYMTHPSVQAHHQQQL

| SMILES | Potency |
| --- | --- |
| O=C1N/C(=C/c2cccn2-c2ccccc2)C(=O)N1Cc1ccc(F)cc1 | inactive |
| C/C(=N\NC(=O)c1ccc(CN2CCOCC2)cc1)c1ccc([N+](=O)[O-])cc1 | inactive |
| Cc1ccc(/C=C2\Oc3c(ccc(O)c3CN3CCN(C)CC3)C2=O)cc1 | inactive |
| Cc1cc(C)c(C)c(S(=O)(=O)NCc2ccc(C(=O)N3CCN(C)CC3)cc2)c1C | inactive |
| COc1cc(OC)cc(N2C(=O)CSCC2=O)c1 | inactive |
| N#Cc1ccccc1Cn1cc(/C=N/Nc2ccc([N+](=O)[O-])cn2)c2ccccc21 | inactive |
| CCOc1ccccc1CNS(=O)(=O)c1c[nH]cn1 | inactive |
| O=C(C#Cc1ccccc1)c1ccc([N+](=O)[O-])cc1 | 25.1 µM (active) |
| O=[N+]([O-])c1ccc(-c2ccc(/C=N/Nc3nc(N4CCCCC4)nc(N4CCCCC4)n3)o2)cc1 | inactive |
| CCOC(=O)C1CCN(C(c2ccc(OC)c(OC)c2)c2sc3nc(C)nn3c2O)CC1 (stereo not drawn) | inactive |
| C=CCn1c(S)nnc1-c1ccc2ncccc2c1 | inactive |
| O=S(=O)(NN=C(NS(=O)(=O)c1ccccc1)c1ccccc1)c1ccccc1 | inactive |
| CCCCOCCCNC(=O)C[C@@H]1C[C@@]2(C(=O)OC)CCCCC=C2N(Cc2cccc3ccccc23)C1=O | 28.2 µM (active) |
| Cc1ccc(NC(=O)CSC(C)C(=O)OCc2cc(=O)oc3cc(O)ccc23)cc1 (stereo not drawn) | inactive |
| COc1cccc(CN(C)Cc2cc(=O)oc3cc(O)c(Cl)cc23)c1 | inactive |
| O=C(c1cc([N+](=O)[O-])cc([N+](=O)[O-])c1)N1CCN(Cc2ccc3c(c2)OCO3)CC1 | inactive |
| CC1(C)C(=O)C=CC(=O)C(C)(C)C(=O)C=CC(=O)C(C)(C)C2=CC=C(O2)C(C)(C)C(=O)C=CC1=O | 39.8 µM (active) |
| CN1CCc2c(sc3c2C(=O)NC(c2ccc(-c4ccc(Cl)cc4)o2)N3)C1 (stereo not drawn) | inactive |
| CCOC(=O)c1cc2c(=O)n3ccccc3nc2n(CC2CCCO2)/c1=N\C(=O)c1ccc(OC)cc1OC (stereo not drawn) | inactive |
| O=C(O)c1ccc(S(=O)(=O)N2CCN(c3ccccn3)CC2)cc1 | inactive |
| COCCNC(=O)/C(C#N)=C1\N=C(NC(=O)c2ccco2)c2ccccc21 | inactive |

| SMILES | Potency |
| --- | --- |
| CCN1CCN(Cc2ccc(NC(=O)c3ccc(C)c(NC(=O)c4cncc(-c5cccs5)c4)c3)cc2C(F)(F)F)CC1 | 20 µM (active) |
| COc1cc(C(=O)OCC(=O)Nc2ccc(S(=O)(=O)NC3=NCCCCC3)cc2)cc(OC)c1OC | inactive |
| Cc1ccccc1NC(=O)COc1ccc(Br)cc1C | inactive |
| O/N=C/c1cc2ccccc2n1Cc1ccccc1F | inactive |
| O=C(N/N=C/c1ccc(-c2ccc([N+](=O)[O-])cc2)o1)c1cccnc1 | inactive |
| Cc1noc(C)c1S(=O)(=O)Nc1ccc2c(c1)C(=O)N([C@@H](C)CO)C[C@H](C)[C@@H](CN(C)Cc1ccc(C(F)(F)F)cc1)OCCCC[C@H](C)O2 | 20 µM (active) |
| O=C(CCl)Nc1cccc(S(=O)(=O)NC2=NCCCCC2)c1 | 11.2 µM (active) |
| O=C(COC(=O)c1ccc(Cl)nc1)Nc1ccc2c(c1)CCC2 | inactive |
| COC(=O)c1sc2ccccc2c1NC(=O)c1ccc(S(=O)(=O)N2CCCC(C)C2)cc1 (stereo not drawn) | inactive |
| CC1(C)C=Cc2c(c3c(c4c(=O)c(-c5ccc(O)cc5)coc24)OC(C)(C)CC3)O1 | 35.5 µM (active) |
| Cc1cnc(C(=O)NC(C)CCc2ccccc2)cn1 (stereo not drawn) | inactive |
| N=c1oc2cc(O)ccc2cc1C(=O)Nc1ccc(F)cc1 | inactive |
| O=C(NCc1cccnc1)/C(=C/c1ccc(-c2ccc(Cl)cc2)o1)S(=O)(=O)c1ccccc1 | 35.5 µM (active) |
| C=CC[C@@H](CC(=O)N(CCO)Cc1ccccc1)C(=O)N[C@H](COC(=O)[C@@H](CC=C)Cc1ccc(F)cc1)Cc1ccccc1 | 28.2 µM (active) |
| CCCCNC(=O)COC(=O)c1c2c(nc3ccccc13)/C(=C/c1cccs1)CC2 | inactive |
| COc1ccc(NC(=O)CON=CC(=O)Nc2ccc(C)cc2)c(OC)c1 | inactive |
| O=C(C=Cc1cccnc1)c1ccccc1 | 39.8 µM (active) |
| CN(C)S(=O)(=O)c1cccc(NC(=O)CSc2cccc3cccnc23)c1 | 39.8 µM (active) |
| CN(C)CC(C(=O)c1ccccc1)c1ccccc1 (stereo not drawn) | 20 µM (active) |
| Cc1ccc2cc(CN(Cc3ccc(F)cc3)Cc3nnnn3C3CCCC3)c(O)nc2c1 | 39.8 µM (active) |
| NCCCCCCNS(=O)(=O)c1cccc2c(Cl)cccc12 | 39.8 µM (active) |

| SMILES | Potency |
| --- | --- |
| Nc1cc(O)nc(SCC(=O)N2CCN(S(=O)(=O)c3ccc4ccccc4c3)CC2)n1 | inactive |
| Cc1cccc(CC(=O)N2CCC(N3CCC(C(=O)N4CCOCC4)CC3)CC2)c1 | inactive |
| CCCN(CC1CC1)C(=S)NC(=O)c1ccccc1C | inactive |
| C#Cc1ccc(CN2CCC(Oc3cc(C(=O)NC4CC4)ccc3OC)CC2)cc1 | inactive |
| O=C(Cc1cc(=O)oc2cc(O)ccc12)NCC1CCC(C(=O)O)CC1 (stereo not drawn) | inactive |
| Cc1ccc2nc3c(cc(C#N)c(=O)n3-c3nccs3)c(=O)n2c1 | inactive |
| Cc1c(CCOC(=O)C2C3CC4CC(C3)CC2C4)sc[n+]1CC(=O)c1ccc(Br)cc1 (stereo not drawn) | 20 µM (active) |
| COCCCNC(=S)N/N=C/c1ccc(O)cc1O | inactive |
| COCCn1/c(=N/C(=O)c2cc(-c3cccs3)nc3ccccc23)sc2cc(S(N)(=O)=O)ccc21 | inactive |
| C=CCOc1c(Br)cc(CNCCCN2CCOCC2)cc1OC | inactive |
| CCc1c(C)sc(NC(=O)c2cc(-c3cc(OC)ccc3OC)on2)c1C#N | 22.4 µM (active) |
| CCC(=O)Nc1sc2c(c1C(N)=O)CCN(Cc1ccccc1)C2 | inactive |
| O=C(CCl)NNc1nc(-c2ccccc2)c2cc(Cl)ccc2n1 | 1.58 µM (active) |
| CC(C)(C)NC(=S)N/N=C\c1ccc(-c2ccc([N+](=O)[O-])cc2)o1 | inactive |
| Cc1ccc(S(=O)(=O)NNc2c3ccccc3nc3ccc(Cl)cc23)cc1 | inactive |
| CC[C@@H]1C(c2ccccc2)=NN(c2ccc(Br)cc2)[C@H]1C(=O)N1CCOC1=O | inactive |
| NC(=O)c1sc2nc(-c3ccccc3)ccc2c1N | inactive |
| CCOC(=O)C1=C(C)N=c2sc(=Cc3ccc(OCC(=O)O)cc3)c(=O)n2C1c1ccc(SC)cc1 (stereo not drawn) | inactive |
| COc1ccccc1CNc1ccc(Br)cn1 | inactive |
| Cc1cc(N(CCO)CCO)ccc1C(c1ccc(N(CCO)CCO)cc1C)c1ccccc1Cl | 39.8 µM (active) |
| COc1cc2c(cc1OC)C1=C(C#N)CC/C(=N\S(=O)(=O)c3ccccc3)N1CC2 | inactive |
